Bioassay records: PubChem, several laboratories
TMEM16A act = TMEM16A chloride channel activators or potentiators, primary screen, cell-based, HTS; AID 623877, 2012; B-score at 10 µM; HEK293 TMEM16A/YFP-H148Q/I152L, iodide quench fluorescence; hits give low values; 340,000 tested, 0.3% active; Anoctamin-1 (Mus musculus), Q8BHY3;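 active means fluorescence-ratio B-score plate-corrected deviation score at least 3 library SD below zero, with starting fluorescence score within 5 deviations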;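 further: channel opened by trigger with iodide after compound preincubation; score built on the fluorescence ratio of max minus min over baseline; more negative score means more quench and so TMEM16A activation or potentiation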
ANO1 block = TMEM16A chloride channel inhibitors, primary screen, cell-based, HTS. Anoctamin-1 (Mus musculus), Q8BHY3. HEK293 TMEM16A/YFP iodide influx fluorescence, ionomycin. normalized B-score (activity score, 25-100; higher = stronger inhibition) at 10 µM. 310,000 tested, 1.2% active. AID 588511, 2011;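 active means ratio plate-corrected score three or more library SD toward inhibition, starting fluorescence score within five deviations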;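 further: score derived from kinetic fluorescence span divided by baseline fluorescence per well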
CHT block = inhibitors of human choline transporter CHT; High affinity choline transporter 1 (Homo sapiens), Q9GZV3; CHT-expressing cells, membrane potential dye, choline response; hits give low values; B-score at 10 µM; 310,000 tested, 0.86% active; AID 488975, 2010;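 active means B-score over 3 SD under the library average, and starting fluorescence ratio not unusually high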;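 further: choline stimulus applied at its EC90 after an EC20 pre-addition; B-score computed on integrated fluorescence ratio after choline addition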
GPR7 antag = GPR7 receptor antagonists, primary screen, cell-based, fluorescence, single concentration; inhibition, % at 4.4 µM; GPR7-expressing cells, fluorescence antagonist assay; 290,000 tested, 1.1% active; Neuropeptides B/W receptor type 1 (Homo sapiens), P48145; in the data active means inhibition above about 16%, passing the limit was not always enough;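 further: cells stimulated with the agonist NPW; 0% = agonist with vehicle and 100% = vehicle without agonist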
CHT allo act = CHT positive allosteric modulators, primary screen, cell-based, membrane potential dye, choline EC20; 310,000 tested, 0.49% active; B-score at 10 µM; High affinity choline transporter 1 (Homo sapiens), Q9GZV3; CHT-expressing cells; hits give high values; LV-AA mutant CHT in HEK293 cells;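 active means initial fluorescence not abnormally high and integrated response B-score, plate-corrected, over 3 SD above library mean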
Kir21 inh = inhibitors of mouse Kir2.1 inward-rectifier potassium channel; Inward rectifier potassium channel 2 (Mus musculus), P35561; B-score at 10 µM; HEK293-Kir2.1, FluxOR thallium flux fluorescence; hits give low values; 310,000 tested, 0.85% active;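 active means fluorescence ratio B-score at or below minus 3 SD of library scores, with starting-brightness B-score within 2 SD, cut at about -4.2 in these data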;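 further: channel flux triggered by added potassium and thallium sulfate stimulus; B-score of peak minus minimum fluorescence over baseline after thallium stimulus; more negative B-score means stronger Kir2.1 block with less thallium influx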
Target sequence (P35561 whole entry, looked up): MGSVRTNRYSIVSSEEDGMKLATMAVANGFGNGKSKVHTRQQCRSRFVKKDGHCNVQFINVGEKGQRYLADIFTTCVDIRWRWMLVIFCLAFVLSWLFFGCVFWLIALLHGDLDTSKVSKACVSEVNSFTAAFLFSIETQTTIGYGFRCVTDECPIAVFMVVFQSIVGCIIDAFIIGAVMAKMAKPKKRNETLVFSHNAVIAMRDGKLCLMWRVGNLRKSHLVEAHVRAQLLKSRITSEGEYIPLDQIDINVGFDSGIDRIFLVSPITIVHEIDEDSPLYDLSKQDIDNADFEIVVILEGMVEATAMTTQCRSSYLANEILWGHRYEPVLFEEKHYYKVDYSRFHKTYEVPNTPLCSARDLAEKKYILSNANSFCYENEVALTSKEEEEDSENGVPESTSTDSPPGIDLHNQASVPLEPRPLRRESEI
An asterisk follows results filed as active; i = inactive; x = no result given. Shown are actives, neighbours in structure and some others; about 3.7% of the full set was active somewhere.

SMILES	TMEM16A act	ANO1 block	CHT block	GPR7 antag	CHT allo act	Kir21 inh
COc1ccc(CCNc2nc(-c3ccccn3)cs2)cc1OC	-6.19*	i	i	-16.1	i	0.39
Clc1ccc(COc2cccc(CNCc3ccncc3)c2)cc1	i	100*	i	11.3	i	-1.1
O=C(NNC(=S)Nc1cccc2ccccc12)c1cccc(Br)c1	i	25*	i	-5.2	i	1.78
Cn1c(=O)c(=O)n(C)c2cc(S(=O)(=O)N3CCCCC3)ccc21	i	i	i	5.5	i	1.75
Cn1nc(-c2ccc(Cl)cc2)cc1NC(=O)CSCC(=O)O	i	i	i	-20.6	i	0.75
O=c1c2cc(NC(=S)NC3CCN(Cc4ccccc4)CC3)ccc2nc2n1CCCCC2	i	i	i	2.6	i	0.03
O=c1[nH]c(CSc2nc3ccccc3[nH]2)nc2c1cnn2-c1ccccc1	i	100*	i	-5.5	i	-0.4
CC(=O)c1ccc(S(=O)(=O)N(C)CCCC(=O)NCc2ccc3c(c2)OCO3)cc1	-5.81*	x	x	x	x	x
CCCCc1nc2cc(C(=O)N(C)C3CCOCC3)ccc2o1	i	i	i	-9.3	i	1.82
O=C(c1ccc2[nH]c(=O)c(=O)[nH]c2c1)N1CCc2ccccc2C1	i	i	i	4.2	i	0.07
O=C(CCc1c[nH]c2ccccc12)NCC(=O)Nc1ccc(F)c(F)c1F	-6.34*	i	i	2.9	i	-0.17
COc1ccc(NC(=O)Cc2ccc(C)c(C)c2)cc1S(=O)(=O)N1CCCCC1	i	x	x	x	x	x
N#CC1=C(N)SC(N)=C(C#N)C1CCc1ccccc1	i	i	-6.05*	-0.3	i	-0.95
COc1ccccc1CNC(=O)[C@@H](NC(=O)C1CCN(C(=O)[C@@H]2CCCN2C(=O)OC(C)(C)C)CC1)C(C)C	i	i	i	-10.3	i	1.63
COc1cccc2c1Oc1ncccc1N(C(=O)CCC(=O)NCc1ccccc1)C2	i	i	i	11.5	i	-0.63
COc1ccc(C(=O)c2cc([N+](=O)[O-])ccc2N2CCOCC2)cc1	i	i	i	17.0	10.5*	-0.58
O=C(CSc1nccn1-c1ccc(Cl)cc1)N1CCCc2ccccc21	i	i	i	-1.2	i	-9.34*
Cc1ccc(S(=O)(=O)Nc2cccnc2Oc2ccc(Cl)cc2)cc1	i	i	i	-4.6	i	-5.01*
CN(CCOCCOc1ccc(F)cc1)Cc1ccccc1	i	i	i	-0.8	i	-0.21
COc1ccc(CN(C)CC(O)COc2ccc(C(=O)c3ccccc3)cc2)c(OC)c1OC (stereo not drawn)	i	i	i	16.2	i	-4.28*
Cc1nc2ccc(N=NN(C)C)cc2[nH]1	i	i	i	-10.8	i	0.49
CC(C)CCOC(=O)C[N+](C)(C)CCOC1CC2CCC1(C)C2(C)C (stereo not drawn)	i	i	i	18.5*	i	-2.48
Cc1ccc2c(c1)c1c3n2CCN(C(=O)CCl)C3CCC1 (stereo not drawn)	i	i	i	22.5	i	-8.77*
CC(=O)NCCOc1nc(N2CCCCC2)nc(N2CCCCC2)n1	-7.01*	i	i	-6.1	i	-0.32
COc1ccnc(N=CNOCc2cccc(C(F)(F)F)c2)c1C#N	i	i	i	0.0	i	0.22
CCOc1ccc(C(=S)NC2CCCCC2)cc1OCC	-6.52*	i	i	-5.7	i	0.33
